The text below walks through data of PubChem BioAssay (Tox21).

Assay [1] can be described thus: qHTS assay to identify small molecule antagonists of the estrogen related receptor (ERR) signaling pathway from Tox21 library - cell viability counter screen (AID 1224834). Further: nearly all actives have a fitted effect of over 30% in size. Further: potency means the concentration at half of the fitted maximal effect. The method, boiled down: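 Multiplexed viability counter screen in ERR cells: 17.5 h compound exposure at 37 C, CellTiter-Fluor added, 30 min at 37 C/5% CO2, fluorescence read.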
On the technique in general: qHTS replaces the single test concentration by a dilution series.

Assay [2] addresses Luciferin 4-monooxygenase (Photinus pyralis) (UniProt P08659). Nature of the assay: qHTS assay to identify small molecule inhibitors of firefly luciferase (AID 1224835). Further: nearly all actives have a fitted effect of over 25% in size. Further: potency means the concentration at half of the fitted maximal effect. In short, it runs like this:
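Quantitative HTS format; KM concentrations of both substrates. Purified P. pyralis FLuc activity quantified from luminescence images.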

Assay [3] can be described thus: qHTS assay to identify small molecule antagonists of the constitutive androstane receptor (CAR) signaling pathway - cell viability counter screen (AID 1224837). Further: nearly all actives have a fitted effect of over 45% in size. The method, boiled down: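 Read-out: CellTiter-Fluor fluorescence after 23 hr at 37 C/5% CO2. Cells: HepG2 double-stable for hCAR and CYP2B6-2.2kb. Compounds tested at 15 concentrations in the presence of CITCO, final concentration 50 nM.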

For assay [4], the target named is Nuclear receptor subfamily 1 group I member 3 (Homo sapiens) (UniProt Q14994). Nature of the assay: qHTS assay to identify small molecule antagonists of the constitutive androstane receptor (CAR) signaling pathway (AID 1224838).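 Further: HepG2 cells stably expressing hCAR with CYP2B6 luciferase reporter stimulated by CITCO; nearly all actives have a fitted effect of over 40% in size.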 Further: potency means the concentration at half of the fitted maximal effect. The method, boiled down:
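Read-out: ONE-Glo luciferase luminescence after 30 min at room temperature. HepG2-CYP2B6-hCAR double-stable cells, compounds in 15-point titration plus 50 nM CITCO final, 24 h at 37 C/5% CO2.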

Assay [5] has the same target. Nature of the assay: qHTS assay to identify small molecule agonists of the constitutive androstane receptor (CAR) signaling pathway (AID 1224839). Further: nearly all actives have a fitted effect of over 15% in size. Further: potency means the concentration at half of the fitted maximal effect.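 On activation: HepG2 cells stably carrying human CAR and a CYP2B6 luciferase reporter.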 In short, it runs like this:
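HepG2-CYP2B6-hCAR cells, 2500/well, 4 h pre-incubation; compounds 15 conc.; PK11195 0.75 uM final; 24 h, 37 C/5% CO2; ONE-Glo luciferase read.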

The nature of assay [6]: qHTS assay to identify small molecule antagonists of the estrogen related receptor signaling pathway with the pleiotropic PPARgamma coactivator (PGC) from Tox21 10K library (AID 1224841; call rule not given here; further: actives are mostly falling curves and most rising ones were filed inactive; nearly all actives have a fitted effect of over 50% in size; further: potency means the concentration at half of the fitted maximal effect). The method, boiled down:
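Luminescence read-out (One-Glo luciferase reagent, 30 min at room temperature) from PGC/ERR cells exposed to DMSO-dissolved test compounds for 18 h at 37 C; cells, 2,000 per well, had been preincubated 6 h before compound transfer.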

Assay [7] in a line: qHTS assay to identify small molecule agonists of the estrogen related receptor signaling pathway with the pleiotropic PPARgamma coactivator (PGC) from Tox21 10K library (AID 1224842). Further: nearly all actives have a fitted effect of over 15% in size. The method, boiled down: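 PGC/ERR reporter cells (NTP line) were seeded 2,000 per well, rested 6 h at 37 C/5% CO2, then pin-dosed with compounds in DMSO for 18 h at 37 C; luciferase read by One-Glo luminescence after 30 min at room temperature.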

The target in assay [8] is Thyrotropin receptor (Homo sapiens) (UniProt P16473). Nature of the assay: qHTS assay to identify small molecule agonists of the thyroid stimulating hormone receptor (TSHR) signaling pathway (AID 1224843; calls by dose curve; further: nearly all actives have a fitted effect of over 45% in size; further: potency means the concentration at half of the fitted maximal effect). The method, boiled down: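 Compounds are titrated over 15 concentrations, in triplicate, onto TSHR-HEK293 cells seeded at 800/well. Plates sit 30 min at room temperature before cAMP-d2 and anti-cAMP cryptate are added; signal is read after a further hour.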

Assay [9] can be described thus: qHTS assay to identify small molecule agonists of H2AX (AID 1224845; active means well fitted activation curve with a large enough effect in the signal ratio in the repeat runs, not every such curve was filed as active; the % refers to the signal ratio). In short, it runs like this:
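Wild-type CHO-K1 cells plated overnight, then exposed 3 hr at 37C to compounds at 15 concentrations (0.76% DMSO). Lysed, then HTRF anti-pH2AX(S139)-cryptate/anti-H2AX-d2 detection after 24 hr at room temperature; emissions 665 and 620 nm.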

Assay [10] is described as follows: qHTS assay to identify small molecule agonists of the hypoxia (HIF-1) signaling pathway (AID 1224846; active means well fitted activation curve with a large enough effect in the signal ratio in the repeat runs, not every such curve was filed as active; the % refers to the signal ratio). The method, boiled down: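 Beta-lactamase FRET read-out (CCF4-AM substrate) from ME-180 cells carrying an HRE-driven bla reporter, after 17 hrs compound exposure at 37C/5% CO2. Cells were seeded at 2,000 per well in 0.5% dialyzed FBS medium and preincubated 5 hrs.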

A short description of assay [11]: qHTS assay to identify small molecule agonists of H2AX - cell viability counter screen (AID 1224847; calls by dose curve; further: nearly all actives have a fitted effect of over 30% in size; further: potency means the concentration at half of the fitted maximal effect). The method, boiled down:
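Cells plated first: CHO-K1, 1000 per well in 10% FBS medium, incubated overnight at 37C. Then 15-point compound titration added (final DMSO 0.76%) for 3 hr. Finally CellTiter-Glo added and luminescence read.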

The nature of assay [12]: qHTS assay to identify small molecule antagonists of the estrogen related receptor (ERR) signaling pathway from Tox21 library (AID 1224848). Further: nearly all actives have a fitted effect of over 50% in size. Further: potency means the concentration at half of the fitted maximal effect. In short, it runs like this: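 First, 2,000 ERR cells per well were plated and held 6 h at 37 C/5% CO2. Next, compounds in DMSO were pinned in and left 18 h at 37 C. Finally, ONE-Glo was added and luminescence read after 30 min at room temperature.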

A short description of assay [13]: qHTS assay to identify small molecule agonists of the estrogen related receptor (ERR) signaling pathway from Tox21 library (AID 1224849; calls by dose curve; further: nearly all actives have a fitted effect of over 15% in size). The note with it: ERR reporter cell line, ONE-Glo luciferase, 18 h; at 92.4 µM (top of the series). In short, it runs like this: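 Luminescence readout (ONE-Glo, 30 min RT) after 18 h compound exposure at 37 C of NTP-supplied ERR reporter cells; cells were plated 6 h before compound addition by pin tool.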

Assay [14] in a line: qHTS RealTime-Glo MT Cell Viability Assay in HepG2 cells - 24 hour (AID 1224867). Further: nearly all actives have a fitted effect of over 50% in size. Further: potency means the concentration at half of the fitted maximal effect. In short, it runs like this:
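HepG2 cells were seeded at 600 cells/well together with NanoLuc luciferase and a cell-permeant prosubstrate, preincubated 5 h at 37 C/5% CO2, then pin-dosed with compounds in DMSO. Nonlytic luminescence from viable cells was read at each time point.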

The nature of assay [15]: qHTS RealTime-Glo MT Cell Viability Assay in HEK293 cells - 32 hour (AID 1224868). Further: nearly all actives have a fitted effect of over 50% in size. Further: potency means the concentration at half of the fitted maximal effect. The method, boiled down: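 HEK293 cells were seeded at 600 cells/well together with NanoLuc luciferase and cell-permeant prosubstrate, preincubated 5 h at 37 C/5% CO2, then given compound in DMSO by pintool. Luminescence from viable-cell prosubstrate reduction was read repeatedly over 40 h.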

A short description of assay [16]: A CellTox Green Cytotoxicity Assay to monitor cytotoxicity in HEK293 cells - 0 hour (AID 1224869). Further: nearly all actives have a fitted effect of over 50% in size. Further: potency means the concentration at half of the fitted maximal effect. In short, it runs like this: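 Read-out: fluorescence of a cell-impermeant cyanine dye staining DNA of dead cells, proportional to cytotoxicity. HEK293, 600 cells/well with reagent, compound (23 nL DMSO) added after 5 h; reads at 0, 8, 16, 24, 32, 40 h.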
A short description of assay [17]: qHTS assay to identify small molecule antagonists of the estrogen related receptor signaling pathway with the pleiotropic PPARgamma coactivator (PGC) from Tox21 10K library - cell viability counter screen (AID 1224840; active means well fitted cell-killing curve with a large enough effect in the repeat runs, not every such curve was filed as active; further: nearly all actives have a fitted effect of over 40% in size; further: potency means the concentration at half of the fitted maximal effect). In short, it runs like this:
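Fluorescence read-out of CellTiter-Fluor viability reagent, added after cells had been exposed to compound in DMSO for 17.5 h at 37 C; 30 min development at 37 C/5% CO2. Cells: PGC/ERR line, 2,000/well.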

Assay [18] in a line: qHTS assay to identify small molecule agonists of the hypoxia (HIF-1) signaling pathway - cell viability counter screen (AID 1224844; calls by dose curve; further: nearly all actives have a fitted effect of over 50% in size; further: potency means the concentration at half of the fitted maximal effect). In short, it runs like this:
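CellTiter-Glo luminescence read-out, 30 min RT, taken in the same wells as the beta-lactamase HRE reporter assay; HRE-bla ME-180 cells, 0.5% dialyzed FBS, 17 hr compound treatment at 37C, 5% CO2.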

The nature of assay [19]: qHTS assay to identify small molecule agonists of the constitutive androstane receptor (CAR) signaling pathway - cell viability counter screen (AID 1224836). Further: nearly all actives have a fitted effect of over 45% in size. In short, it runs like this: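 HepG2-CYP2B6-hCAR, 2500 cells/well, 4 h pre-incubation; cpd 15 conc + PK11195 0.75 uM final; 23 h, 37 C/5% CO2; CellTiter-Fluor, fluorescence.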

Several values for one entry are separate records, joined by “and”; a condition that tells them apart may be missing. Identical values can stand only once. Inconclusive results are not listed. Where a structure was tested more than once in an assay, its records may differ in their call. Activity calls are given as the source filed them. Unless noted, the call rests on the fitted dose curve; in most records, active means well fitted curve in the direction sought with a large enough effect in the repeat runs; inconclusive means weak or mixed curves; inactive means no such curve, though single readings can be large; an effect the other way counts as inactive or inconclusive.
On the % scale 0 is the no-effect control and ±100 the full control effect.

Nuclear receptor subfamily 1 group I member 3 (Homo sapiens), sequence (Q14994 whole entry, looked up): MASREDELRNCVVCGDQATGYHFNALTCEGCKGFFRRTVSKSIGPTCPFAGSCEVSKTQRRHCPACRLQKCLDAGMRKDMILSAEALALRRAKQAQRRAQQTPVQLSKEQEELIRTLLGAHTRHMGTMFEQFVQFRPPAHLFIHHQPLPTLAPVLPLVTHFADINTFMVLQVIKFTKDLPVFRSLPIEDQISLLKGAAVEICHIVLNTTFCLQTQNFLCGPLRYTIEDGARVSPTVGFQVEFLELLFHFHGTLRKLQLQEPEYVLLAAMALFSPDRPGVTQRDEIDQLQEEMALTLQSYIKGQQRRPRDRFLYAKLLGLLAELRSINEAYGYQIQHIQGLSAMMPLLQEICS
Luciferin 4-monooxygenase (Photinus pyralis), sequence (P08659 whole entry, looked up): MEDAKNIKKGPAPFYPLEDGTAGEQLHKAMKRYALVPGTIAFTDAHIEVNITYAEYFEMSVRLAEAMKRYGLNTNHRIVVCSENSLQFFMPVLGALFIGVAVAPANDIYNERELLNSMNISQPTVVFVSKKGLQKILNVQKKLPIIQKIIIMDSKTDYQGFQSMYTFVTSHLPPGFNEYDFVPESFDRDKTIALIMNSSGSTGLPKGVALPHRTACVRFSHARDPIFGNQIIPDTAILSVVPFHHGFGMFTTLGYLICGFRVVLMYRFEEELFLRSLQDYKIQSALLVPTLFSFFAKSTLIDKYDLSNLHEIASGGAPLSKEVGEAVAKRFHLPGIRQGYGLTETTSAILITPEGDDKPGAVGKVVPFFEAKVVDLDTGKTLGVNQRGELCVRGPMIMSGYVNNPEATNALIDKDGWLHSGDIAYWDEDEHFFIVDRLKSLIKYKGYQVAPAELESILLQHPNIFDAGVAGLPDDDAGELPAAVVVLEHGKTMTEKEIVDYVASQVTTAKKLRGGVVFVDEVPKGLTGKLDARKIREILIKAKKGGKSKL
Thyrotropin receptor (Homo sapiens), sequence (P16473 whole entry, looked up): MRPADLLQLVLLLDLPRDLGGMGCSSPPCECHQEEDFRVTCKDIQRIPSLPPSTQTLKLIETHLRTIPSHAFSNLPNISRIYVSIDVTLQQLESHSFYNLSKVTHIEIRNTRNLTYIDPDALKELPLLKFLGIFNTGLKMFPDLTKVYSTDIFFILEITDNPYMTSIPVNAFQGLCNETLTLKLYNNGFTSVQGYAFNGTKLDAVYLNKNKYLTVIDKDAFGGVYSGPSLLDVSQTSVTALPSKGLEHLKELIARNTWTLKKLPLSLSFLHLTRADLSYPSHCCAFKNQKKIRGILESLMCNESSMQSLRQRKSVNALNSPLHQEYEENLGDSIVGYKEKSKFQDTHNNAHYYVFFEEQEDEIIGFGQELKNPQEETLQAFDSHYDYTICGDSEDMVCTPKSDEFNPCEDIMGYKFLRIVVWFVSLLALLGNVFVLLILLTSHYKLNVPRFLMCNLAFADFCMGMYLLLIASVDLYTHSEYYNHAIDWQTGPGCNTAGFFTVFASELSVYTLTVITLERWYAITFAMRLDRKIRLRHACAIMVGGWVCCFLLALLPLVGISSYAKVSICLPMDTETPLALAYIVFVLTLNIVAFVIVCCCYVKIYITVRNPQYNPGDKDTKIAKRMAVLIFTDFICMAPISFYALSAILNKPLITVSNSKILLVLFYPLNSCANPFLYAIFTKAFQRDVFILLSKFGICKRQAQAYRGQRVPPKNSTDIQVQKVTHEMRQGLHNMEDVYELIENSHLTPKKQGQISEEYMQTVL

`S=C(NC1CCCCC1)NC1CCCCC1`: the Potency is 13.7 µM (active) in assay [1]; 13.4 µM (active) and 8.63 µM (active) in [4]; 23.9 µM (active) and 21.7 µM (active) in assay [6]; 15.1 µM (active) and inactive in assay [12]; 15.2 µM (active) and 21.9 µM (active) in [15]. Besides, the Potency entry in [2], in assay [3], in [5], in [7], in assay [8] and in assay [10] was “inactive” in each case. In addition, the Potency entry in [11], in [14] and in [16] was “inactive” in each case. In addition, the molecule was called inactive in assay [9]. In addition, the activity change, positive = activation in assay [13] is -59.4% (inactive) and -64.8% (inactive).
`COc1c(Cl)c(Cl)c(Cl)c(Cl)c1Cl`: the Potency entry in assay [1], in assay [2], in assay [3], in assay [4], in assay [17] and in [6] was “inactive” in each case. The Potency result in assay [7], in assay [8], in [18], in assay [11], in [12] and in [14] was “inactive” each time. Further, the Potency entry in assay [15] and in assay [16] was “inactive” throughout. For the same molecule, the outcome in assay [9] was inactive. Also, the activity change, positive = activation in assay [13] is 0.259% (inactive) and 0.227% (inactive).
Turning to `Cc1cc2nc3c(=O)[nH]c(=O)nc-3n(C[C@H](O)[C@H](O)[C@H](O)CO)c2cc1C`, the Potency entry in assay [2], in assay [4], in assay [5], in [8], in assay [18] and in assay [11] was “inactive” in each case. In addition, the Potency entry in [14] and in assay [15] was “inactive” in each case. The result in assay [9] was inactive. Besides, the Potency in assay [16] was 43.2 µM (active) and 40.5 µM (active) and 11.7 µM (active).
On to `Nc1ccccc1N`, for which the Potency in [2] is 8.15 µM (active) and 1.78 µM (active); in [5] it was 24.3 µM (active); in [18], 43.6 µM (active); in assay [16] it was 50.1 µM (active). In addition, the Potency entry in assay [4], in assay [17], in assay [10], in assay [11], in [14] and in [15] was “inactive” each time.
As to `c1ccc2sc(SSN3CCOCC3)nc2c1`, the Potency result in [1], in assay [17], in [6], in [7], in [8] and in [12] was “inactive” in each case. Besides, the Potency result in assay [16] is “inactive”. Also, the Potency was 22.4 µM (active) and 15.9 µM (active) in [2]; 54.9 µM (active) in assay [14]; 21.8 µM (active) and 43.6 µM (active) in assay [15]. Also, the activity change, positive = activation in assay [13] is 4.82% (inactive) and -28.8% (inactive).
Turning to `CCC(C)OC(=O)c1ccc(O)cc1` (centres undefined), the Potency result in [1], in [19], in assay [3], in [4], in [17] and in assay [6] was “inactive” in each case. For the same molecule, the Potency result in assay [8], in assay [18], in [11], in assay [12], in [14] and in assay [16] was “inactive” each time. The Potency in assay [5] is 61.5 µM (active) and 54.5 µM (active). In addition, the result in [9] was inactive. Moreover, the activity change, positive = activation in assay [13] was 6.7% (active).
With `CCCCNS(=O)(=O)c1ccccc1`, the Potency entry in assay [1], in [2], in [3], in [17], in assay [8] and in [11] was “inactive” each time. The Potency result in assay [14] and in assay [16] was “inactive” throughout. Moreover, in assay [9], the call was inactive. For the same molecule, the Potency entry in assay [15] was “inactive and 4.36 µM (active)”.
With `CNCCCC12CCC(c3ccccc31)c1ccccc12`, the Potency in assay [1] is 61.1 µM (active) and inactive; in [4], 21.7 µM (active) and inactive; in assay [17] it was 48.6 µM (active) and inactive; in assay [8] it was 4.33 µM (active) and 26.6 µM (active); in assay [11], 113 µM (active); in [14] it was 49 µM (active) and 23.9 µM (active). In addition, the Potency in [15] was 49 µM (active) and 23.9 µM (active). Also, the Potency entry in assay [2] and in assay [16] was “inactive” in each case.
For the molecule `OCCO`, the Potency result in [1], in [2], in assay [3], in assay [4], in [5] and in assay [17] was “inactive” in each case. Besides, the Potency result in assay [8], in assay [14], in [15] and in assay [16] was “inactive” in each case. The molecule was called inactive in [9].
For `CCCCOCCOCCO`, the Potency result in [1], in assay [2], in assay [3], in assay [17], in [8] and in [18] was “inactive” throughout. Besides, the Potency entry in [11], in assay [14], in [15] and in [16] was “inactive” throughout. The molecule was called inactive in [9].
